{"source": "PubChem BioAssay (NCATS)", "note": "Inconclusive results are not listed. Activity calls are given as the source filed them. Calls follow the shape of the dose curve; as a rule, active = well fitted inhibition curve with a large enough effect; inconclusive = small, poorly fitted or top-dose-only effect; inactive = flat fitted curve, though single readings scatter. % is scaled to controls: 0 for no effect and ±100 for the full control effect; potency is read from the fitted curve at half-maximal effect."}
{"test_system": "MCC-13", "test": "qHTS assay to identify novel small-molecules to repurpose for Merkel cell carcinoma treatment (AID 1296009); also: nearly all actives have a fitted effect of over 60% in size", "conditions": "MCC and control cell lines, CellTiter-Glo viability, 72 h; series mostly up to 46 µM; activity change, negative = cytotoxicity: at the top concentration", "summary_of_the_method": "(§1)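 72 hr, 37 degree celsius; NPC 8-pt / MIPE 11-pt dose response; compound pinned in DMSO; CellTiter-Glo, 10 min RT, luminescence; normalized to no-cell and DMSO controls.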"}
{"smiles": "Cc1ccc([N+](=O)[O-])[c]2c1[O][Hg]2", "Potency": "2110 nM (active)"}
{"smiles": "O=C(N[C@@H]1N=C(c2ccccc2F)c2cccc3c2N(CC3)C1=O)c1cc2ccccc2[nH]1", "activity change, negative = cytotoxicity": "1% (inactive)"}
{"smiles": "CC1Sc2c(C(=O)O)c(=O)c3cc(F)c(N4CCNCC4)cc3n21", "note": "(stereo not drawn)", "activity change, negative = cytotoxicity": "1.47% (inactive)"}
{"smiles": "OC(O)C(Cl)(Cl)Cl", "activity change, negative = cytotoxicity": "11.4% (inactive)"}
{"smiles": "CCCOC(=O)Cc1ccc(OCC(=O)N(CC)CC)c(OC)c1", "activity change, negative = cytotoxicity": "-6.75% (inactive)"}
{"smiles": "COP(=O)(OC)C(O)C(Cl)(Cl)Cl", "note": "(stereo not drawn)", "activity change, negative = cytotoxicity": "-2.65% (inactive)"}
{"smiles": "COCC(=O)N(c1c(C)cccc1C)C(C)C(=O)OC", "note": "(stereo not drawn)", "activity change, negative = cytotoxicity": "7.32% (inactive)"}
{"smiles": "C[C@@H]1CN(C2CCC(C#N)(c3ccc(F)cc3)CC2)CC[C@]1(C(=O)O)c1ccccc1", "note": "(stereo partly drawn)", "activity change, negative = cytotoxicity": "5.37% (inactive)"}
{"smiles": "O=C(O)c1nn(Cc2ccc(Cl)cc2Cl)c2ccccc12", "Potency": "inactive"}
{"smiles": "Cc1ccc(N=CN(C)C=Nc2ccc(C)cc2C)c(C)c1", "activity change, negative = cytotoxicity": "1.46% (inactive)"}
{"smiles": "COC(=O)C1=CCCN(C)C1", "Potency": "inactive"}
{"smiles": "O=C(CCCN1CCC(n2c(=O)[nH]c3ccccc32)CC1)c1ccc(F)cc1", "activity change, negative = cytotoxicity": "-5.32% (inactive)"}
{"smiles": "O=C1CN2CCOC2(c2ccccc2Cl)c2cc(Cl)ccc2N1", "note": "(stereo not drawn)", "activity change, negative = cytotoxicity": "10.4% (inactive)"}
{"smiles": "C[C@H]1CNCCc2ccc(Cl)cc21", "activity change, negative = cytotoxicity": "1.29% (inactive)"}
{"smiles": "COc1cc(N)c(Cl)cc1C(=O)NC1CN2CCC1CC2", "note": "(stereo not drawn)", "activity change, negative = cytotoxicity": "8.79% (inactive)"}
{"smiles": "O=C(O)Cc1ccccc1", "activity change, negative = cytotoxicity": "-4.81% (inactive)"}
{"smiles": "C1CN2CCC1CC2", "activity change, negative = cytotoxicity": "0.524% (inactive)"}
{"smiles": "CN1C(=O)CN=C(c2ccccc2)c2cc([N+](=O)[O-])ccc21", "activity change, negative = cytotoxicity": "17.3% (inactive)"}
{"smiles": "O=C(CBr)Nc1ccc(Cl)cc1C(=O)c1ccccc1F", "activity change, negative = cytotoxicity": "-10.2% (inactive)"}
{"smiles": "CCOC(=O)NC(O)C(Cl)(Cl)Cl", "note": "(stereo not drawn)", "activity change, negative = cytotoxicity": "8.46% (inactive)"}
{"smiles": "CC(C)C(Br)C(=O)NC(N)=O", "note": "(stereo not drawn)", "activity change, negative = cytotoxicity": "10.5% (inactive)"}
{"smiles": "COP(=O)(OC)OC=C(Cl)Cl", "activity change, negative = cytotoxicity": "1.08% (inactive)"}
{"smiles": "COc1cc(C[C@@H](C)N)c(OC)cc1Br", "activity change, negative = cytotoxicity": "-13.4% [at 92.7 µM] (inactive)"}
{"smiles": "ClCCCN1CCN(c2cccc(Cl)c2)CC1", "activity change, negative = cytotoxicity": "13.2% (inactive)"}
{"smiles": "CC(CC(C(N)=O)(c1ccccc1)c1ccccc1)N(C)C", "note": "(stereo not drawn)", "activity change, negative = cytotoxicity": "3.61% (inactive)"}
{"smiles": "Cc1nc2ccccc2c(=O)n1-c1ccccc1Cl", "activity change, negative = cytotoxicity": "-1.58% [at 92.7 µM] (inactive)"}
{"smiles": "CCS(=O)(=O)C(C)(C)S(=O)(=O)CC", "activity change, negative = cytotoxicity": "-3.31% (inactive)"}
{"smiles": "O=c1[nH]c2cc(Cl)ccc2n1C1CCNCC1", "activity change, negative = cytotoxicity": "13.3% (inactive)"}
{"smiles": "C[N+]1(CCC(C(N)=O)(c2ccccc2)c2ccccc2)CCCCC1", "activity change, negative = cytotoxicity": "7.02% (inactive)"}
{"smiles": "COP(=S)(OC)Oc1ccc(Sc2ccc(OP(=S)(OC)OC)cc2)cc1", "activity change, negative = cytotoxicity": "0.316% (inactive)"}
{"smiles": "NC(=O)OCCCc1ccccc1", "activity change, negative = cytotoxicity": "14.7% (inactive)"}
{"smiles": "CCOP(=S)(OCC)O/N=C(\\C#N)c1ccccc1", "activity change, negative = cytotoxicity": "3.99% (inactive)"}
{"smiles": "CCN1CCCC1CNC(=O)C(O)(c1ccccc1)c1ccccc1", "note": "(stereo not drawn)", "activity change, negative = cytotoxicity": "-0.35% (inactive)"}
{"smiles": "CCC1(CC)C(=O)NC(=O)NC1=O", "activity change, negative = cytotoxicity": "9.57% (inactive)"}
{"smiles": "CC(C)(O)C(Cl)(Cl)Cl", "activity change, negative = cytotoxicity": "14.4% (inactive)"}
{"smiles": "c1ccc2nc(N3CCNCC3)ccc2c1", "activity change, negative = cytotoxicity": "-16.5% (inactive)"}
{"smiles": "CCOC(=O)C(c1c(O)c2ccccc2oc1=O)c1c(O)c2ccccc2oc1=O", "activity change, negative = cytotoxicity": "17.5% (inactive)"}
{"smiles": "CC(C)(C)OC(=O)c1ncn2c1[C@@H]1CCCN1C(=O)c1c(Br)cccc1-2", "activity change, negative = cytotoxicity": "5.89% (inactive)"}
{"smiles": "CC(C(O)c1ccccc1)N(C)C/C=C/c1ccccc1", "note": "(stereo not drawn)", "activity change, negative = cytotoxicity": "-4.57% (inactive)"}
{"test_system": "MCC-26", "test": "qHTS assay to identify novel small-molecules to repurpose for Merkel cell carcinoma treatment (AID 1296009); also: nearly all actives have a fitted effect of over 60% in size", "conditions": "MCC and control cell lines, CellTiter-Glo viability, 72 h; series mostly up to 46 µM; activity change, negative = cytotoxicity: at the top concentration", "summary_of_the_method": "as §1"}
{"smiles": "Cc1ccc([N+](=O)[O-])[c]2c1[O][Hg]2", "Potency": "1880 nM (active)"}
{"smiles": "O=C(N[C@@H]1N=C(c2ccccc2F)c2cccc3c2N(CC3)C1=O)c1cc2ccccc2[nH]1", "activity change, negative = cytotoxicity": "-6.99% (inactive)"}
{"smiles": "CC1Sc2c(C(=O)O)c(=O)c3cc(F)c(N4CCNCC4)cc3n21", "note": "(stereo not drawn)", "activity change, negative = cytotoxicity": "12.5% (inactive)"}
{"smiles": "OC(O)C(Cl)(Cl)Cl", "activity change, negative = cytotoxicity": "7.21% (inactive)"}
{"smiles": "CCCOC(=O)Cc1ccc(OCC(=O)N(CC)CC)c(OC)c1", "activity change, negative = cytotoxicity": "3.12% (inactive)"}
{"smiles": "COP(=O)(OC)C(O)C(Cl)(Cl)Cl", "note": "(stereo not drawn)", "activity change, negative = cytotoxicity": "9.21% (inactive)"}
{"smiles": "COCC(=O)N(c1c(C)cccc1C)C(C)C(=O)OC", "note": "(stereo not drawn)", "activity change, negative = cytotoxicity": "10.9% (inactive)"}
{"smiles": "C[C@@H]1CN(C2CCC(C#N)(c3ccc(F)cc3)CC2)CC[C@]1(C(=O)O)c1ccccc1", "note": "(stereo partly drawn)", "activity change, negative = cytotoxicity": "-3.5% (inactive)"}
{"smiles": "O=C(O)c1nn(Cc2ccc(Cl)cc2Cl)c2ccccc12", "Potency": "inactive"}
{"smiles": "Cc1ccc(N=CN(C)C=Nc2ccc(C)cc2C)c(C)c1", "outcome": "inactive"}
{"smiles": "COC(=O)C1=CCCN(C)C1", "Potency": "inactive"}
{"smiles": "O=C(CCCN1CCC(n2c(=O)[nH]c3ccccc32)CC1)c1ccc(F)cc1", "activity change, negative = cytotoxicity": "-14.3% (inactive)"}
{"smiles": "O=C1CN2CCOC2(c2ccccc2Cl)c2cc(Cl)ccc2N1", "note": "(stereo not drawn)", "activity change, negative = cytotoxicity": "8.8% (inactive)"}
{"smiles": "C[C@H]1CNCCc2ccc(Cl)cc21", "activity change, negative = cytotoxicity": "-0.864% (inactive)"}
{"smiles": "COc1cc(N)c(Cl)cc1C(=O)NC1CN2CCC1CC2", "note": "(stereo not drawn)", "activity change, negative = cytotoxicity": "-4.18% (inactive)"}
{"smiles": "O=C(O)Cc1ccccc1", "activity change, negative = cytotoxicity": "-13.4% (inactive)"}
{"smiles": "C1CN2CCC1CC2", "activity change, negative = cytotoxicity": "11.1% (inactive)"}
{"smiles": "CN1C(=O)CN=C(c2ccccc2)c2cc([N+](=O)[O-])ccc21", "activity change, negative = cytotoxicity": "8.47% (inactive)"}
{"smiles": "O=C(CBr)Nc1ccc(Cl)cc1C(=O)c1ccccc1F", "activity change, negative = cytotoxicity": "0.123% (inactive)"}
{"smiles": "CCOC(=O)NC(O)C(Cl)(Cl)Cl", "note": "(stereo not drawn)", "activity change, negative = cytotoxicity": "5.03% (inactive)"}
{"smiles": "CC(C)C(Br)C(=O)NC(N)=O", "note": "(stereo not drawn)", "activity change, negative = cytotoxicity": "-8.93% (inactive)"}
{"smiles": "COP(=O)(OC)OC=C(Cl)Cl", "activity change, negative = cytotoxicity": "9.07% (inactive)"}
{"smiles": "COc1cc(C[C@@H](C)N)c(OC)cc1Br", "activity change, negative = cytotoxicity": "-2.48% [at 92.7 µM] (inactive)"}
{"smiles": "ClCCCN1CCN(c2cccc(Cl)c2)CC1", "activity change, negative = cytotoxicity": "2.04% (inactive)"}
{"smiles": "CC(CC(C(N)=O)(c1ccccc1)c1ccccc1)N(C)C", "note": "(stereo not drawn)", "activity change, negative = cytotoxicity": "-7.54% (inactive)"}
{"smiles": "Cc1nc2ccccc2c(=O)n1-c1ccccc1Cl", "activity change, negative = cytotoxicity": "-0.748% [at 92.7 µM] (inactive)"}
{"smiles": "CCS(=O)(=O)C(C)(C)S(=O)(=O)CC", "activity change, negative = cytotoxicity": "-9.33% (inactive)"}
{"smiles": "O=c1[nH]c2cc(Cl)ccc2n1C1CCNCC1", "activity change, negative = cytotoxicity": "9.25% (inactive)"}
{"smiles": "C[N+]1(CCC(C(N)=O)(c2ccccc2)c2ccccc2)CCCCC1", "activity change, negative = cytotoxicity": "10.5% (inactive)"}
{"smiles": "COP(=S)(OC)Oc1ccc(Sc2ccc(OP(=S)(OC)OC)cc2)cc1", "activity change, negative = cytotoxicity": "3.99% (inactive)"}
{"smiles": "NC(=O)OCCCc1ccccc1", "activity change, negative = cytotoxicity": "6.08% (inactive)"}
{"smiles": "CCOP(=S)(OCC)O/N=C(\\C#N)c1ccccc1", "activity change, negative = cytotoxicity": "-2.94% (inactive)"}
{"smiles": "CCN1CCCC1CNC(=O)C(O)(c1ccccc1)c1ccccc1", "note": "(stereo not drawn)", "activity change, negative = cytotoxicity": "16.8% (inactive)"}
{"smiles": "CCC1(CC)C(=O)NC(=O)NC1=O", "activity change, negative = cytotoxicity": "0.0369% (inactive)"}
{"smiles": "CC(C)(O)C(Cl)(Cl)Cl", "activity change, negative = cytotoxicity": "10% (inactive)"}
{"smiles": "c1ccc2nc(N3CCNCC3)ccc2c1", "activity change, negative = cytotoxicity": "-1.53% (inactive)"}
{"smiles": "CCOC(=O)C(c1c(O)c2ccccc2oc1=O)c1c(O)c2ccccc2oc1=O", "activity change, negative = cytotoxicity": "5.19% (inactive)"}
{"smiles": "CC(C)(C)OC(=O)c1ncn2c1[C@@H]1CCCN1C(=O)c1c(Br)cccc1-2", "activity change, negative = cytotoxicity": "5.47% (inactive)"}
{"smiles": "CC(C(O)c1ccccc1)N(C)C/C=C/c1ccccc1", "note": "(stereo not drawn)", "activity change, negative = cytotoxicity": "2.06% (inactive)"}
